A selection: hits, their analogues and other compounds. The true share with any hit is near 2%.
DAGLB inh: DAGLB lipase inhibitors, primary screen, biochemical, fluorescence, HTS. Diacylglycerol lipase-beta (Homo sapiens), Q8NCG7. HEK293T DAGLB membrane lysate, EnzChek fluorogenic substrate. inhibition, % at 5.17 µM. hit rate 0.059% among 340,000; in the data active = inhibition above about 34%;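 note: 0% = enzyme with vehicle and 100% = wells lacking enzyme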
NadD block: inhibitors of S. aureus NadD, primary screen, biochemical, colorimetric, uHTS. AID 602399, 2012. Nicotinate-nucleotide adenylyltransferase NadD (Staphylococcus aureus N315). hit rate 0.78% among 360,000. inhibition, % at 20 µM. purified NadD enzyme, colorimetric absorbance read-out; in the data active = inhibition above about 26%
ARNT TACC3 PPI: disruptors of ARNT/TACC3 protein interaction, primary screen, biochemical, AlphaScreen, single concentration. Transforming acidic coiled-coil-containing protein 3 (Homo sapiens), Q9Y6A5. AlphaScreen His-ARNT PAS-B/GST-TACC3 binding, luminescence; TACC3 fragment carries E629A point mutation. inhibition, % at 9.99 µM. hit rate 0.66% among 390,000. AID 623870, 2012;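 active = mean inhibition of replicates at least 50% and at least half of replicates each reaching 50%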;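 note: 0% = complete ARNT plus TACC3 wells and 100% = ARNT alone without TACC3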
Neddyl block: inhibitors of cullin neddylation, primary screen, biochemical, TR-FRET, uHTS, NAE and Ubc12 | AID 651699, 2012 | hit rate 0.58% among 360,000 | NEDD8-conjugating enzyme Ubc12 (Homo sapiens) + NEDD8-activating enzyme E1 regulatory … | inhibition, % at 25 µM; in the data active = inhibition above about 36%
sPLA2-III inh: human group III sPLA2 inhibitors, primary screen, biochemical, QFRET, BODIPY PC-A2 liposome substrate; QFRET BODIPY PC-A2 liposome hydrolysis, fluorescence; hit rate 0.56% among 370,000; Group 3 secretory phospholipase A2 (Homo sapiens), Q9NZ20; inhibition, % at 12.2 µM;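 active = inhibition above mean plus 3 SD of compounds lying within the high and low control bounds, cut at about 19% in these data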;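 note: 0% = median of test compound wells and 100% = no enzyme DMSO wells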
Target sequence (Q9NZ20 whole entry, looked up): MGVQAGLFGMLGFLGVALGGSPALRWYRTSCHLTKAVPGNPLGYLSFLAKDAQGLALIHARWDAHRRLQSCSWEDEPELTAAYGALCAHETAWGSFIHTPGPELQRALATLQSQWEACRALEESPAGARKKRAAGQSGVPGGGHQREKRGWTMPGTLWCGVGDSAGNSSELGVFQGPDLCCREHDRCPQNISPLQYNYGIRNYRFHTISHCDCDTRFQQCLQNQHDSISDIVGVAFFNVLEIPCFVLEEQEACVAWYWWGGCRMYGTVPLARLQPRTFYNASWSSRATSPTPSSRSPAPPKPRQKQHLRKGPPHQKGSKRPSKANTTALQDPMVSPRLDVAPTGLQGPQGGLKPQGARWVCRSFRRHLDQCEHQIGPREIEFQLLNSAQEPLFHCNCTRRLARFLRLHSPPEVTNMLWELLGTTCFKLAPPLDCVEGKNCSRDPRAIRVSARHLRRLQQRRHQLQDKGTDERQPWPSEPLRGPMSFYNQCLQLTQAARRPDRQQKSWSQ
Neddyl conf: blockade of NEDD8 conjugation to cullin – biochemical, TR-FRET, single concentration, confirmation; calls only at 25 µM; shares compounds with Neddyl block; hit rate 13% among 1,800; AID 652217, 2013; TR-FRET cullin neddylation biochemical assay; in the data active = inhibition above about 40%;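 note: neddylation substrate is the cullin 1 ring ligase complex with SKP2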
* = called active by the depositor; i = inactive; / = not tested or not shown; + = active, no number.

SMILES	DAGLB inh	NadD block	ARNT TACC3 PPI	Neddyl block	sPLA2-III inh	Neddyl conf
CCCc1c(C(=O)N/N=C/c2ccc(OCc3ccccc3)cc2)nnn1-c1nonc1N	-2.5	-0.8	/	9.2	3.2	/
N#Cc1cc(O)c(-n2nnc3ccccc32)cc1C#N	0.1	-0.8	-3.1	39.1*	-0.9	i
CC(=O)Nc1ccccc1NC(=O)C/C(C)=N/NC(=O)c1ccccn1	-1.7	-4.6	/	-4.4	3.5	/
CC(C)c1cc(C(=O)OCC(=O)N2CCN(C(=O)c3ccco3)CC2)c(O)c(C(C)C)c1	1.4	0.3	-1.1	34.3*	-0.5	i
NS(=O)(=O)c1ccc(-c2ccc(/C=N/Nc3ccc(C(=O)O)cc3)o2)cc1	2.9	-9.7	-1.8	43.2*	-7.9	i
COCCNC(=O)CSc1ccc(-c2nc3ccccc3[nH]2)cn1	1.1	-2.3	1.6	49.0*	-2.3	+
c1ccc2[nH]c(SCc3ccc(-c4nnco4)cc3)nc2c1	1.4	-2.0	-10.2	1.4	0.9	/
O=C(c1cccnc1)N1CC[C@@H]2[C@H](CO)Nc3ccc(-c4ccc(F)cc4)cc3[C@@H]21	/	/	2.7	/	/	/
CCOc1cc(C2NC(=O)c3ccccc3O2)ccc1OC(C)C (configuration not stated)	-0.4	-4.7	-0.8	45.1*	9.8	i
COC(=O)/C(=C/Nc1ccccc1)[N+](=O)[O-]	-6.0	0.3	/	-20.2	1.1	/
CSc1cccc2sc(NC(=O)C3=COCCO3)nc12	-1.1	-4.6	-0.3	51.9*	-7.0	/
C[C@@H]1CCCCO[C@@H](CN(C)S(=O)(=O)c2cn(C)cn2)[C@@H](C)CN([C@H](C)CO)C(=O)c2cc(NC(=O)c3ccccc3)ccc2O1	/	/	-2.2	/	/	/
NCCNC(=O)c1c(NC(=O)c2ccccc2)sc2c1CCCC2	3.2	13.8	-3.4	45.6*	4.0	i
COc1cccc(/C=N/Nc2nc(Nc3ccc([N+](=O)[O-])cc3)nc(N3CCCC3)n2)c1O	/	34.7*	5.8	-6.8	-2.8	/
S=c1[nH]nc(-c2cc(-c3ccccc3)n[nH]2)n1/N=C/C=C/c1ccco1	/	16.2	/	69.7*	14.1	i
Cc1nc2ccccc2c(=O)n1Cc1ccco1	/	-2.6	/	0.6	8.9	/
NC(=O)CSc1nnc2ccc(-c3ccc(F)cc3)nn12	2.5	-10.3	5.1	38.8*	1.0	i
CC(C)NC(=O)Nc1ccc2c(c1)CC(=O)N([C@@H](C)CO)C[C@@H](C)[C@H](CN(C)C(=O)NC1CCCCC1)O2	/	/	0.5	/	/	/
CC(C)Sc1nnc(-c2ccc(S(=O)(=O)N3CCOCC3)cc2)n1C	-1.4	-5.6	0.9	43.7*	15.5	i
CC(C)NC(=O)c1cc2nc(-c3ccco3)cc(C(F)(F)F)n2n1	0.1	3.3	-7.1	/	-2.7	/
C[C@H]1CN([C@@H](C)CO)C(=O)Cc2cc(NC(=O)CCC(F)(F)F)ccc2O[C@@H]1CN(C)Cc1ccc(Oc2ccccc2)cc1	/	/	15.6	/	/	/
Cc1ccn2c(Nc3ccc4c(c3)OCO4)c(-c3ccccn3)nc2c1	2.8	8.7	66.2*	21.0	3.0	/
O=C1C(Cl)=C(NCCCN2CCOCC2)C(=O)c2ccccc21	4.0	1.7	14.7	-81.3	7.3	/
COc1ccccc1NC(=O)C1=C(C)NC(SCC(=O)c2ccccc2)=C(C#N)C1c1ccco1 (configuration not stated)	-10.7	36.5*	-1.7	-2.2	/	/
Nc1sc(-c2ccccc2)cc1-c1n[nH]c(=S)n1C1CCCCC1	/	2.7	6.8	-0.8	6.7	/
SMILES	DAGLB inh	NadD block	ARNT TACC3 PPI	Neddyl block	sPLA2-III inh	Neddyl conf
O=C(c1cccnc1)N1C[C@H]2[C@@H](c3ccccc31)[C@@H](CO)N2C(=O)Nc1ccccc1	/	/	-2.6	/	/	/
CNc1ccc(Br)cc(C(=O)/C=C/c2cc(OC)ccc2OC)c1=O	8.5	22.7	3.2	28.3	-0.8	/
Cc1cc(C)nc(NC(=O)c2cc(-c3ccc4c(c3)OCO4)nc3ccccc23)c1	0.0	19.0	-8.5	52.7*	1.9	/
CO[C@@H]1CN(C)C(=O)c2ccc(NC(=O)C3CC3)cc2OC[C@@H](C)N(CCc2ccccc2)C[C@H]1C	/	/	1.4	/	/	/
COc1ccc(N2CCN(Cc3nc(N)nc(Nc4ccccc4OC)n3)CC2)cc1	4.0	6.1	49.8*	2.5	0.7	/
Cc1cc(N/C(=N/S(=O)(=O)c2ccc(F)cc2)c2ccccc2)n(-c2ccccc2)n1	-6.3	1.3	4.6	51.8*	-16.4	i
C[C@H]1CN([C@@H](C)CO)S(=O)(=O)c2ccc(C#CC3(O)CCCC3)cc2O[C@H]1CN(C)C	/	/	2.3	/	/	/
COc1ccc(C(=O)Nc2sc3c(c2C(=O)O)CC(C)(C)OC3)cc1	0.4	1.0	3.4	43.0*	0.4	+
CCc1nn(CC(=O)NCCN2CCN(C)CC2)c(=O)c2cc3c(OC)cccc3n12	1.0	-5.8	-3.9	/	2.6	/
CCOC(=O)c1cccc(Nc2ncnc3ccc(C)cc23)c1	-1.8	-0.3	-2.9	40.0*	-11.5	i
CC(Oc1cc2oc(=O)c3c(c2cc1Cl)CCCC3)C(=O)NCc1cccnc1 (configuration not stated)	-1.4	3.0	6.5	20.8	-2.5	/
CCC(=O)N1[C@@H]2c3ccc(-c4ccccc4F)c(=O)n3C[C@H]1[C@H](CO)[C@H]2C(=O)NC1CCCC1	/	/	-11.7	/	/	/
CCOC(=O)C1CCCN(c2nc3ccccc3nc2NS(=O)(=O)c2ccc(C)cc2)C1 (configuration not stated)	1.5	-3.6	-5.1	46.1*	-32.2	+
O=C(Nc1ccc(N2CCOCC2)cc1)C1CC1	1.7	-2.1	-7.2	1.4	2.3	/
c1ccc2c(c1)c1c(c3ccccc32)CN2CCCC2C1 (configuration not stated)	-1.1	16.0	34.0	42.9*	-5.7	i
COC(=O)Cc1[nH]n(-c2nc3ccccc3s2)c(=O)c1C(C)=O	-1.2	-0.4	10.2	8.0	4.3	/
COCC#Cc1cnc2c(c1)C(=O)N([C@@H](C)CO)C[C@H](C)[C@H](CN(C)C(=O)c1cnccn1)O2	/	/	11.2	/	/	/
C[C@H](CO)N1C[C@H](C)[C@@H](CN(C)C(=O)Nc2ccc3c(c2)OCO3)Oc2cc(C3=CCCCC3)ccc2S1(=O)=O	/	/	17.4	/	/	/
Cc1ccnc2c1ccc1ccccc12	-2.5	-3.6	-8.8	-3.8	-5.5	/
Cc1ccc2nc(Cl)cc(=O)n2c1	3.8	-5.7	-10.8	43.5*	6.3	i
CCCc1cc(-n2ccnc2C)n2c(nc3ccccc32)c1C#N	-1.5	-3.9	0.1	38.4*	2.5	i

Bioassay records from PubChem BioAssay.
